# Values quoted from earlier work in PubChem BioAssay AID977611.
# Out of some 3,900 compounds screened, about 3,900 (100%) were called active. No cut-off is given here; in the data, nearly all actives have Kd up to about 4200 µM. The set was probably picked from earlier hits. The list shows a part of the results. Numbered stars: 1 amine (or outer) side, 2 acyl side, 3 side chain; on linkers, the order of the positions; unused ones are H or OH. Starred links: 1 amine or outer side, 2 acyl side, 3 side chain; linkers in the order of their positions; H or OH if unused. Where a SMILES comes first, the peptide text is derived from it. Non-standard residues stand in square brackets, D forms with d. Square brackets hold non-standard residues; d marks the D form. Residues, ends and D or L forms follow the SMILES beside them. Peptide text beside a SMILES is read from it. [ ]: non-standard residue; d: D form. X1 = O=C([C@H](Cc1ccc(O[P+](O)(O)O)cc1)N[*:1])[*:2]; Thr(P(OH)3+) = C[C@@H](O[P+](O)(O)O)[C@H](N)C(=O)O
# Assay: PubChem AID 977611
# Conditions: PDB protein-ligand complexes, literature Kd
molecule,measurement,setting,value
CC(=O)N[C@H]1[C@@H](O[P+](O)(O)O[P+](O)(O)OC[C@H]2O[C@@H](n3ccc(=O)[nH]c3=O)[C@H](O)[C@@H]2O)O[C@H](CO)[C@@H](O)[C@@H]1O,Kd,"protein: UDP-N-acetylglucosamine 1-carboxyvinyltransferase(C115D mutant), PDB entry 3v4t",77000 nM (active)
same,Kd,"protein: UDP-N-acetylglucosamine 1-carboxyvinyltransferase, PDB entry 3upk",50000 nM (active)
CCCCCCCCCCC[C@@H](O)CC(=O)O[C@@H]1[C@@H](N)[C@@H](O[P+](O)(O)O[P+](O)(O)OC[C@H]2O[C@@H](n3ccc(=O)[nH]c3=O)[C@H](O)[C@@H]2O)O[C@H](CO)[C@H]1O,Kd,"protein: UDP-3-O-[3-hydroxymyristoyl] N-acetylglucosamine deacetylase, PDB entry 4mdt",10000 nM (active)
CC1=C(SC[C@H](NC(=O)CC[C@H](N)C(=O)O)[C@H](O)NCC(=O)O)C(=O)c2ccccc2C1=O,Kd,"protein: protein yqjG, PDB entry 4g0k",4300 nM (active)
CCCCCCCCCCCCOS(O)(O)O,Kd,"protein: Beta-lactoglobulin, PDB entry 4gny",52000 nM (active)
H-EPQYEEIPIYL-OH,Kd,"protein: P56 LCK Tyrosine kinase, PDB entry 1lcj",1 nM (active)
H-MRYGQSPNM-OH,Kd,"protein: Protein HTP-2, PDB entry 4tzn",300 nM (active)
CC[C@H](C)[C@H](NC(=O)[C@@H](NC(=O)[C@H](CC(C)C)NC(=O)[C@H](CCC(=O)O)NC(=O)[C@H](CCC(=O)O)NC(=O)[C@H](CCC(N)=O)NC(=O)[C@@H]1CCCN1C(=O)[C@H](CC(=O)O)NC(=O)[C@H](CO)NC(=O)CNC(=O)[C@H](Cc1ccc(O)cc1)NC(=O)[C@H](CC(C)C)NC(=O)[C@H](CCC(=O)O)NC(=O)[C@H](C)NC(=O)[C@H](CC(C)C)NC(=O)[C@@H](N)CCSC)[C@@H](C)CC)C(=O)O,Kd,"protein: mouse Partitioning defective 3 homolog, PDZ 3 domain, PDB entry 2koh",6000 nM (active)
CC(=O)N1CCC[C@H]1C(=O)N[C@@H](CC(C)C)C(=O)N[C@@H](Cc1c[n+](C)cn1CCCCCCCCc1ccccc1)C(=O)N[C@@H](CO)C(=O)N[C@H](C(N)=O)[C@@H](C)O[P+](O)(O)O (Ac-PL[X1]S[Thr(P(OH)3+)]-NH2),Kd,"protein: Serine/threonine-protein kinase PLK1 PBD, PDB entry 4o6w",3 nM (active)
CC[C@H](C)[C@H](NC(=O)[C@H](CCC(=O)O)NC(=O)[C@H](CC(C)C)NC(=O)[C@@H](NC(=O)[C@H](CC(=O)O)NC(=O)[C@@H]1CCCN1C(=O)[C@H](CC(=O)O)NC(=O)[C@@H](N)CC(N)=O)[C@@H](C)O[P+](O)(O)O)C(=O)N[C@@H](Cc1ccc(O)cc1)C(=O)N[C@@H](CO)C(=O)O (H-NDPD[Thr(P(OH)3+)]LEIYS-OH),Kd,"protein: Serine/threonine-protein kinase RAD53, PDB entry 2a0t",15000 nM (active)
NCC(=O)N[C@@H](CCCN=C(N)N)C(=O)NCC(=O)N[C@@H](CC(=O)O)C(=O)N[C@@H](CO)C(=O)N1CCC[C@H]1C(=O)O,Kd,"protein: Integrin alpha 5-beta 1, PDB entry 4wk2",115 nM (active)
O=C1CCN([C@H]2C[C@H](O)[C@@H](CO[P+](O)(O)O)O2)C(=O)N1,Kd,"protein: Thymidylate synthase, PDB entry 4knz",8500 nM (active)
CC(C)C[C@H](N)C(=O)N[C@@H](Cc1ccc(O[P+](O)(O)O)cc1)C(=O)N[C@@H](CC(=O)O)C(=O)O,Kd,"protein: THROMBIN, LIGHT CHAIN & THROMBIN, HEAVY CHAIN, PDB entry 4ch8",1030 nM (active)
CC[C@H](C)[C@H](NC(=O)[C@H](Cc1ccc(O[P+](O)(O)O)cc1)NC(=O)[C@H](CC(=O)O)NC(=O)[C@@H](N)CC(N)=O)C(=O)N[C@@H](CC(=O)O)C(=O)N[C@@H](CC(N)=O)C(=O)N1CCC[C@H]1C(=O)O (H-ND[X1]IDNP-OH),Kd,"protein: E3 ubiquitin-protein ligase CBL, PDB entry 3bun",610 nM (active)
H-NELNNNAP-OH,Kd,"protein: SPRY DOMAIN-CONTAINING SOCS BOX PROTEIN 1, PDB entry 2jk9",150 nM (active)
CC(C)C[C@H](NC(=O)[C@@H](N)CC(=O)O)C(=O)N[C@@H](Cc1ccc(O[P+](O)(O)O)cc1)C(=O)N[C@@H](CC(=O)O)C(=O)N[C@@H](Cc1ccc(O[P+](O)(O)O)cc1)C(=O)N[C@@H](Cc1ccc(O[P+](O)(O)O)cc1)C(=O)N1CCC[C@H]1C(=O)O,Kd,"protein: THROMBIN, LIGHT CHAIN & THROMBIN, HEAVY CHAIN, PDB entry 4ch2",1030 nM (active)
NC(=O)CC[C@H](NC(=O)[C@@H](N)Cc1cnc[nH]1)C(=O)N[C@@H](Cc1ccc(O[P+](O)(O)O)cc1)C(=O)N[C@@H](Cc1ccc(O[P+](O)(O)O)cc1)C(=O)N[C@@H](CC(N)=O)C(=O)N[C@@H](CC(=O)O)C(=O)N[C@@H](Cc1ccccc1)C(=O)N1CCC[C@H]1C(=O)O (H-HQ[X1][X1]NDFP-OH),Kd,"protein: Grb2 SH2 domain, pY-Clamp Shc1_pY239/240, PDB entry 4jmh",2.1 nM (active)
NC1NC(=O)c2ncn([C@@H]3O[C@H](CO[P+](O)(O)O[P+](O)(O)O)[C@@H](O)[C@H]3O)c2N1 (stereo not given in full),Kd,PDB entry 4lps,1800 nM (active)
same,Kd,"protein: Atlastin-1, PDB entry 4ido",11600 nM (active)
same,Kd,"protein: Methylmalonyl-CoA mutase accessory protein, PDB entry 4jyc",200 nM (active)
same,Kd,"protein: Ras-related protein Rab-8A with Guanine nucleotide exchange factor GRAB, PDB entry 4li0",260 nM (active)
same,Kd,"protein: Ras-related protein Rab-8A, PDB entry 4lhv",0.1 nM (active)
NC1C=CN([C@@H]2O[C@H](CO[P+](O)(O)O[C@H]3[C@@H](O)[C@H](n4cnc5c4NC(N)NC5=O)O[C@@H]3CO[P+](O)(O)O[C@H]3[C@@H](O)[C@H](n4cnc5c4NC(N)NC5=O)O[C@@H]3CO[P+](O)(O)O[C@H]3[C@@H](O)[C@H](n4cnc5c4NC(N)NC5=O)O[C@@H]3CO[P+](O)(O)O)[C@@H](O[P+](O)(O)O)[C@H]2O)C(=O)N1 (stereo not given in full),Kd,"protein: Heat resistant RNA dependent ATPase, PDB entry 4i67",450 nM (active)
NC1NC(=O)c2ncn([C@H]3CC[C@@H](CO[P+](O)(O)O[P+](O)(O)O[P+](O)(O)O)O3)c2N1 (stereo not given in full),Kd,"protein: DNA polymerase X from Thermus thermophilus HB8, PDB entry 3au6",12 nM (active)
NC1NC(=O)c2ncn([C@@H]3O[C@H](CO[P+](O)(O)O[P+](O)(O)O[P+](O)(O)O)[C@@H](O)[C@H]3O)c2N1 (stereo not given in full),Kd,"protein: ADP-ribosylation factor 6, PDB entry 4kax",17000 nM (active)
